The text below walks through data of PubChem BioAssay (NCI).

Where “and” joins values, the source holds several entries; their conditions need not be identical. Equal entries are not always repeated. Compounds without any hit were thinned out: in the full panel of roughly 79,000, 15% have a hit. Values without a mark were called inactive. Calls of active or inactive are those of the source. Rule as the data show it: active = growth inhibition above about 70%; inactive = the rest.

The nature of assay [1]: NCI Yeast Anticancer Drug Screen. Data for the rad50 strain (AID 155).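 Also: 0% = growth of vehicle-only cultures of the same strain.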 Conditions: S. cerevisiae rad50 strain growth inhibition, active compounds read high; at 50.0 µM unless noted. The method in brief:
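Vehicle-treated cultures provide the reference for the growth inhibition reported for compound-exposed, repair-deficient yeast.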

Assay [2] in a line: NCI Yeast Anticancer Drug Screen. Data for the mec2-1 strain (AID 157). The settings on record: S. cerevisiae mec2-1 strain, active compounds read high; at 50.0 µM unless noted. The procedure, abridged:
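Compounds were applied to mec2-1 yeast cells. Their growth was then compared with that of vehicle-treated cultures to give growth inhibition.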

Assay [3] in a line: NCI Yeast Anticancer Drug Screen. Data for the cln2 rad14 strain (AID 165).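 Also: 0% = growth equal to vehicle treated cultures.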 Conditions: S. cerevisiae cln2 rad14 strain, active compounds read high; at 50.0 µM unless noted. The method in brief: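 Strain: cln2 rad14 yeast, altered in cell cycle control and DNA damage repair. Read-out: growth inhibition vs vehicle.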
The nature of assay [4]: NCI Yeast Anticancer Drug Screen. Data for the bub3 strain (AID 167). The settings on record: S. cerevisiae bub3 mutant strain, active compounds read high; at 50.0 µM unless noted. The method in brief: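 Mutant yeast screening strain plus compound; vehicle-treated cultures serve as the 0% inhibition reference.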
Assay [5] in a line: NCI Yeast Anticancer Drug Screen. Data for the mlh1 rad18 strain (AID 175). The settings on record: S. cerevisiae mlh1 rad18 strain growth inhibition, active compounds read high; at 50.0 µM unless noted. The procedure, abridged: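 A repair-deficient yeast strain is exposed to test compound, and growth is scored relative to vehicle-treated controls.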
Assay [6] is described as follows: NCI Yeast Anticancer Drug Screen. Data for the sgs1 mgt1 strain (AID 161).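 Also: 0% = growth of cultures given vehicle only.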 The settings on record: S. cerevisiae sgs1 mgt1 strain, active compounds read high; at 50.0 µM unless noted. The procedure, abridged: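 Percent growth inhibition was derived by comparing compound-exposed mutant yeast with vehicle-exposed cultures. The strain carries alterations in DNA damage repair.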

Take `Nc1cncnc1N`: the growth inhibition in assay [1] was 35.7%; in assay [2], 7.25%; in assay [3], 16.2%; in assay [4], -18.6%; in assay [5] it was 26.5%.
As for `CC(C)CCNc1ccccc1`, the growth inhibition in assay [1] is 1.55%; in assay [2], -7.65%; in assay [4], 3.55%; in assay [5], 0.45%.
For `CC1=NN(c2ccccc2)C(=O)C1O` (configuration not stated), the growth inhibition is 12.1% in assay [1]; 16.2% in assay [2]; -25.4% in assay [3]; -10.6% in assay [4]; 2.5% in assay [5].
Take `CC1=C2CC(C)(C)/C=C\C(=O)/C(C)=C\C3=C[C@H](C)C[C@]3(O2)C1=O`: the growth inhibition in assay [1] was 60.8%; in assay [2], 71.2% (active); in assay [3], 40.4%; in assay [4], 64.4%; in assay [5], 79.8% (active).
The matching figures for `c1ccc(N=c2sc3ccccc3nc2Nc2ccccc2)cc1`: 5.65%, -37.8%, -64.8%, -23.3% and -48.9%.
`Cc1nc(Nc2cccc(Cl)c2)c2cnn(-c3ccc(Cl)cc3)c2n1`: the growth inhibition is -2.5% in assay [1]; -0.25% in assay [2]; -41.4% in assay [3]; -0.45% in assay [4]; -4.35% in assay [5].
The like results for `COC(=O)C1=CO[C@@H](OC2OC(CO)C(O)C(O)C2O)[C@H]2[C@@H]1C=C[C@@]21C=C([C@H](C)OC(=O)/C=C/c2ccc(OC3OC(CO)C(O)C(O)C3O)cc2)C(=O)O1` (some centres not stated) were, in that order, -18.4%, -18.6%, -6.15%, 2.65% and -20.1%.
The matching figures for `Cn1c2ccccc2c(=O)c2[nH]c3ccccc3c21`: 77.1% (active), 78.5% (active), 63.5%, 83.3% (active) and 76.8% (active).
For `Cc1c(CCN2CCOCC2)c(N2CCOCC2)n2c(nc3ccccc32)c1C#N`, the growth inhibition was -14.7% in assay [1]; -11.9% in assay [2]; 1% in assay [3]; -16.3% in assay [4]; -15% in assay [5].
The matching figures for `CCCCOC(c1ccccc1)c1ccccc1`: -19.8%, -18.6%, -17.8%, -4.25% and 1.95%.
As for `CN(C)c1ccc(C(c2ccc(N(C)C)cc2)c2ccc([N+](=O)[O-])cc2)cc1`, the growth inhibition in assay [1] is -3.75%; in assay [2], -35.7%; in assay [3] it was 8.3%; in assay [4], 39%; in assay [5] it was -16.8%.
The like results for `O=C1c2ccccc2S(=O)(=O)c2c1cccc2[N+](=O)[O-]` were, in that order, 14.1%, -15.4%, 5.3%, -4.7% and 15.7%.
The matching figures for `COc1cccc(C2SC(N)=Nc3c2c(C)nn3C(=O)c2ccccc2O)c1` (configuration not stated): 19.7%, 9.25%, 17.6%, 38% and 24.9%.
As for `C(=N\N(c1ccccc1)c1ccccc1)/C(c1ccccc1)c1ccccc1`, the growth inhibition is 2.55% in assay [1]; -3.2% in assay [2]; -3.95% in assay [3]; 2.2% in assay [4]; -4.35% in assay [5].
For `CCc1cc(C)cc(O)c1`, the growth inhibition in assay [1] was -42.9% and 38%; in assay [2] it was -40% and 4.6%; in assay [3] it was 0.45% and 7.15%; in assay [4] it was -56% and 27.4%; in assay [5], -29.9% and 12%.
With `O=C(C[n+]1ccccc1CO)c1ccc(-c2ccccc2)cc1`, the growth inhibition is 26.2% in assay [1]; -6.4% in assay [2]; -4.85% in assay [3]; 6.5% in assay [4]; 5.4% in assay [5].
The like results for `O=C(c1ccc(-c2ccccc2)cc1)C(O)c1ccc(-c2ccccc2)cc1` (configuration not stated) were, in that order, 7.55%, 0.4%, -5.35%, 1.2% and 4.65%.
Take `Cc1ccc(S(=O)(=O)c2ccccc2)cc1`: the growth inhibition in assay [1] is -18.4% and 23.4%; in assay [2], -15.6% and -0.95%; in assay [3], 2.4% and 1.35%; in assay [4] it was -5.35% and 3.1%; in assay [5], -43.6% and 16.6%.
With `Cc1cc(C)nc(NS(=O)(=O)c2ccc(Nc3c4ccccc4nc4c(C(=O)Nc5ccc(S(=O)(=O)Nc6cc(C)on6)cc5)ccc(Cl)c34)cc2)n1`, the growth inhibition was 32.9% in assay [1]; 45.1% in assay [2]; 42.2% in assay [3]; 18.9% in assay [4]; 41.5% in assay [5].
For `O=Cc1ccc(C=O)o1`, the growth inhibition in assay [1] is 4.25%; in assay [2], -1.8%; in assay [3] it was 6.3%; in assay [4], -11.7%; in assay [5] it was 14.2%.
Turning to `CN(C)CC1CCCCCC(CN(C)C)C1=O` (configuration not stated), the growth inhibition was -17.9% and 38% in assay [1]; 8.3% and 2.75% in assay [2]; 0.45% and -28.4% in assay [3]; -10.4% and -1.65% in assay [4]; 16.8% and 12.9% in assay [5].
In the case of `CCOC(=O)c1cc2ccccc2cc1N=N`, the growth inhibition in assay [1] is 8.3%; in assay [2] it was 16.7%; in assay [3] it was -2.7%; in assay [4] it was 23.2%; in assay [5] it was 28.8%.
Regarding `NC(=S)/N=C/C=C\c1ccccc1`, the growth inhibition is -10.6% in assay [1]; 5.25% in assay [6]; 0.35% in assay [3]; -13.8% in assay [4]; -7.7% in assay [5].
The like results for `O=C1OCc2ccccc21` were, in that order, 3.2%, 11.2%, -26.7%, -6.05% and 3.15%.
The matching figures for `CCOc1c(N=Nc2ccc(Cl)cc2Cl)c(C)nn1C(=S)SC`: 41.4%, 25.9%, 15.5%, -0.45% and 19.6%.
Consider `CCOC(=O)C(=O)Nc1cc(C)no1`, for which the growth inhibition is 4.95% in assay [1]; -6.6% in assay [6]; -25.6% in assay [3]; -25.1% in assay [4]; -2% in assay [5].
The like results for `O=C(O)CCNC(=O)CNC(=O)OCc1ccccc1` were, in that order, 3.9%, -2.85%, 5.55%, -0.25% and -9.65%.
The like results for `COC1OC(CO)C(O)C(Nc2ccc([N+](=O)[O-])cc2[N+](=O)[O-])C1O` (configuration not stated) were, in that order, 7.2%, 19.1%, -53.6%, -10.8% and 1.1%.
For `CN1C(=O)/C(=C2\SC(=O)N(CN3CCOCC3)C2=O)c2ccccc21`, the growth inhibition in assay [1] is -6.1%; in assay [6], -40%; in assay [3] it was -7.55%; in assay [4] it was -39%; in assay [5] it was 2.35%.
The matching figures for `CCN(CC)N=Nc1ccc(C(=O)O)cc1`: 9.55%, -10.1%, -8.8%, 5.85% and -2%.
Take `O=C(Nc1ccc(Cl)c(Cl)c1)N(CCO)Cc1ccccc1`: the growth inhibition in assay [1] was 88.7% (active); in assay [6], 97.2% (active); in assay [3] it was 90% (active); in assay [4], 95.5% (active); in assay [5] it was 94.4% (active).
With `Cc1cc([N+](=O)[O-])ccc1P(=O)(O)O`, the growth inhibition in assay [1] was 8.55%; in assay [6], 0%; in assay [3], -0.65%; in assay [4], -3.8%; in assay [5] it was -7.95%.
The matching figures for `CCCCOP(=O)(Nc1ccc([N+](=O)[O-])cc1)OCCCC`: 94.1% (active), 91.1% (active), 74% (active), 77.2% (active) and 87.5% (active).
As to `OC1(C2NCCc3ccccc32)CCN(CCc2ccccc2)CC1` (configuration not stated), the growth inhibition in assay [1] was 21.8%; in assay [6] it was 25.5%; in assay [3] it was 20.2%; in assay [4] it was 2.95%; in assay [5], 8.9%.
Take `O=C(O)c1nc(-c2ccccc2)ncc1-c1nnnn1-c1ccccc1`: the growth inhibition in assay [1] was -37.7%; in assay [6], -21.9%; in assay [3] it was 4.7%; in assay [4], -18.7%; in assay [5] it was -7.1%.
`N#Cc1nc(C2CC2)oc1N`: the growth inhibition in assay [1] was -18.7%; in assay [6], -22.9%; in assay [3], 0.35%; in assay [4] it was -25.2%; in assay [5], 1.65%.
Regarding `S=C(S)Nc1cccc2ccccc12`, the growth inhibition is -14.4% and 11.2% in assay [1]; -13.9% and -10.2% in assay [2]; -16.2% and 14.3% in assay [5].
Consider `Oc1cc(O)c2c(c1)OC(c1ccc(O)c(O)c1)C(O)C2O` (configuration not stated), for which the growth inhibition in assay [1] is 20.2%; in assay [6], 14.3%; in assay [3] it was -3.55%; in assay [4], 21.2%; in assay [5] it was 30.9%.
Regarding `CN(C)CC[N+]1=Nc2cccc3cccc(c23)N1`, the growth inhibition was -6.85% in assay [1]; -2.4% in assay [6]; 1.55% in assay [3]; -6.2% in assay [4]; 3.9% in assay [5].
The matching figures for `CCN(CC)C(=O)C1CCN(CCOc2ccccc2)CC1`: -14.2%, 1.55%, -10%, -0.25% and -26%.
